From PubChem
Env fusion inh – inhibitors of HIV-1 Env-driven cell-cell fusion, primary screen, HeLa-JRFL effector, CEM21 target cells, luciferase; inhibition, % at 12.3 µM; 1.1% of 360,000 active; AID 651610, 2012;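 active = mean replicate inhibition score of at least 50 and every replicate individually at or above 50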;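 note: 0% = plate neutral controls and 100% = maraviroc near 300 nM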
MITF TRPM1 HTS – activators of MITF-driven TRPM1 promoter reporter, primary screen, cell-based, SK-MEL-5, luciferase, single point; SK-MEL-5 TRPM1-promoter luciferase, 24 h; % of positive control, neutral wells = 0; activation, % at 12.5 µM; 0.75% of 300,000 active; AID 588334, 2011;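 active = mean activation of at least 80% with every replicate also reaching 80%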;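 note: 0% = neutral control wells and 100% = parthenolide positive control wells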
Wnt act – Wnt/beta-catenin pathway activators, primary screen, cell-based, plate reader, single point. Wnt/beta-catenin reporter cell assay, activator. activation, % at 9.35 µM. 1.2% of 300,000 active. AID 743398, 2014; in the data active = activation above about 30%, passing the limit was not always enough;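 note: 0% = neutral control wells and 100% = positive control wells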
INS-1E GSIS act – GLuc luminescence reporter in INS-1E cells, primary screen for activators of glucose-dependent secretion of insulin | INS-1E GLuc reporter insulin secretion, 2-3 h | activation, % at 16.6 µM | 0.61% of 370,000 active;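 active = lowest replicate activation of at least 40%, so every replicate reaches that level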;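 note: 0% = median of neutral control wells and 100% = median of IBMX positive control wells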
F508del corr – F508del CFTR correction, initial screen, CFBE line, single point | CFBE cells, YFP halide quenching; stimulated with forskolin plus potentiator P3; % fluorescence drop versus neutral controls | activity (quench increase), % at 7.58 µM | 0.36% of 350,000 active;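 active = mean added fluorescence quench of at least 8% versus neutral control, with both replicates also reaching 8%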;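 note: cells transiently co-express mutant CFTR-F508del with the halide-sensitive YFP; corrector assay measuring rescue of mutant channel to the surface after 24 h compound exposure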
Active calls of the source: *; i = inactive; . = no result given; [ ] = remark or other dose. This is a sample that favours compounds with a hit; in the whole collection about 2.7% have one here.

SMILES | Env fusion inh | MITF TRPM1 HTS | Wnt act | INS-1E GSIS act | F508del corr
CC(C)(Sc1ccc(CCN(CCCCC2CCCCC2)C(=O)NC2CCCCC2)cc1)C(=O)O | 56.7* | 4.5 | 0.3 | . | -3.5
CC1CCCN(C(=O)c2ccc(-c3ccccc3Cl)o2)C1 (stereo not given) | -115.0 | 140.0* | 34.0* | -13.5 | 0.7
COCCn1c(SCC(=O)NCCc2ccccc2)nc2c([nH]c3ccccc32)c1=O | . | -5.5 | . | . | .
O=C(O)c1cc([N+](=O)[O-])ccc1NCc1ccccc1 | 13.2 | -2.8 | 0.8 | -13.6 | -0.9
C[C@H]1CN([C@@H](C)CO)C(=O)c2c(c3ccccc3n2C)-c2ccccc2CO[C@H]1CN(C)S(=O)(=O)c1cccc(C#N)c1 | . | . | . | 7.4 | .
CCOc1ccccc1-n1nnnc1SCC(=O)N1CCCC1=O | . | -1.9 | -3.1 | 51.2* | -3.7
C=CCn1c(SCC(=O)Nc2ccc(F)cc2F)nc2c([nH]c3ccccc32)c1=O | 13.3 | -13.9 | -1.9 | 30.3 | 1.7
Cc1cc(Br)cn2c(Cc3cccc(F)c3)c(-c3ccco3)nc12 | -14.2 | . | 3.1 | 65.5* | 3.7
Cc1ccc(S(=O)(=O)N(C)C[C@H]2Oc3c(NC(=O)c4cc(C)nn4C)cccc3C(=O)N([C@H](C)CO)C[C@@H]2C)cc1 | . | . | . | -9.5 | .
CC1=Nc2cc(C(=O)NCC3CCCO3)ccc2Sc2ccc(Br)cc21 (stereo not given) | 11.8 | -19.8 | -15.5 | . | 13.0*
CCCNC(=O)N(C)C[C@H]1Oc2cc(C#CC(C)C)ccc2S(=O)(=O)N([C@@H](C)CO)C[C@@H]1C | -41.8[16.7 µM] | . | . | 2.4 | -4.7
C[C@@H]1CN([C@@H](C)CO)C(=O)c2cc(NC(=O)c3ccncc3)ccc2O[C@@H](C)CCCCO[C@@H]1CN(C)S(=O)(=O)c1ccc(F)cc1 | 9.6[16.7 µM] | . | . | 11.8 | 0.5
Cc1noc(C)c1S(=O)(=O)N(C)C[C@@H]1Oc2ccc(NC(=O)Nc3cccc4ccccc34)cc2CC(=O)N([C@H](C)CO)C[C@@H]1C | 78.7*[16.7 µM] | . | . | 0.2 | 1.0
CN(C)Cc1ccccc1Sc1ccc2c(c1)CCCC2 | 1.4 | . | -3.6 | 54.3* | 1.6
NC(COCc1ccccc1)c1csc(Nc2ccc(C(F)(F)F)cn2)n1 (stereo not given) | -10.9 | . | -1.6 | 254.0 | -0.9
C[C@H]1CN([C@@H](C)CO)C(=O)c2cc(NC(=O)CCCN(C)C)ccc2O[C@@H]1CN(C)S(C)(=O)=O | -4.9[16.7 µM] | . | . | 23.5 | -0.5
CCN(CC)S(=O)(=O)c1ccc(N2CCCC2)c(NC(=O)Cc2c(F)cccc2Cl)c1 | 56.7* | 5.1 | -1.4 | -0.5 | 2.0
COc1ccc2nc(Nc3nc(C)c(C(C)=O)s3)sc2c1 | -172.2 | 69.2 | 55.9* | . | .
COc1cccc(S(=O)(=O)N[C@H]2CC[C@H](CC(=O)NCc3ccncc3)O[C@@H]2CO)c1 | 66.3*[16.7 µM] | . | . | -5.6 | 0.6
C[C@@H]1CN([C@H](C)CO)C(=O)c2cc(C#Cc3ccccn3)cnc2O[C@H]1CN(C)C(=O)c1cnccn1 | 15.9[16.7 µM] | . | . | 10.2 | -1.4
C[C@H](CO)N1C[C@H](C)[C@H](CN(C)S(=O)(=O)c2ccc(F)cc2)OCCCC[C@H](C)Oc2ccc(NS(=O)(=O)c3cccs3)cc2C1=O | -25.6[16.7 µM] | . | . | -0.6 | 0.2
C/C(=N\NC(=O)c1nnn(-c2nonc2N)c1CN(C)c1ccccc1)c1cccnc1 | -23.8 | -0.7 | 34.3* | -5.5 | 0.4
COc1ccc(-c2csc(N(CC3CCCO3)C(=O)c3cccs3)n2)cc1 (stereo not given) | 60.9 | -9.8 | . | . | .
COc1ccc(/C(N)=N/OC(=O)C2CCCCC2)cc1OC | -71.1 | 88.1* | 25.6 | 6.4 | -0.8
Cc1cc(NC(=O)COc2ccc(F)c(Cl)c2)no1 | 64.9* | 13.0 | 2.4 | -4.9 | 1.1
SMILES | Env fusion inh | MITF TRPM1 HTS | Wnt act | INS-1E GSIS act | F508del corr
CCCCn1c(CN2CCN(C(=O)OCC)CC2)nc2c1c(=O)n(C)c(=O)n2C | 17.2 | -8.4 | 41.7* | . | .
CC1=CC2C(C(O)CC3(C)C2CC(C)C32OCOC23COCO3)C2(C)C/C(=C\O)C(=O)C=C12 (stereo not given) | 113.1* | -79.6 | -25.2 | 5.3 | 0.2
Cc1ccc(S(=O)(=O)N2CCC(C(=O)Nc3ccc(S(=O)(=O)N4CCOCC4)cc3)CC2)cc1 | 29.1 | -12.5 | -2.8 | -13.3 | -4.6
CC(=O)Nc1ccc2c(c1)CC(=O)N(C)C[C@H](C)[C@@H](CN(C)C)O2 | . | . | . | -1.6 | .
O=C(N/N=C/c1ccccc1C(F)(F)F)c1ccc(O)cc1 | -17.5 | 85.7* | 3.1 | . | 0.7
COc1ccc(S(=O)(=O)N[C@@H]2CC[C@H](CC(=O)NCCc3ccncc3)O[C@H]2CO)cc1 | -5.8[16.7 µM] | . | . | 8.0 | -1.3
CCNc1nc(Oc2ccc(C#N)cc2)cc(C(F)(F)F)n1 | 46.3 | -26.0 | -4.9 | 105.1* | 3.6
